In PubChem BioAssay (NCI) one finds growth data, which are given here for 14 compounds.

Some test systems named below: HCT-15 colon; HT29 colon; SNB-75 CNS; SNB-19 CNS; U251 CNS; PC-3 prostate; SK-MEL-5 melanoma; UACC-62 melanoma; LOX IMVI melanoma; SK-MEL-28 melanoma.
Holding throughout (assay): NCI-60 one-dose screen, 48 h (100 = growth as untreated, 0 = no growth, -100 = all killed)
What all share (conditions): 10 µM unless noted

The panel holds about 83,000 compounds, 20% with a hit somewhere; the sample as a whole holds those more often.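 Values shown are percent growth following 48 h exposure of cells in 96-well plates to a single concentration of compound; below 10 was considered active.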 A number with no mark means an inactive call. The source made the active and inactive calls.

Turning to `CC(=O)Nc1ccc(C)c(Nc2cc(-c3ccc(-n4cccn4)cc3)[nH]n2)c1`, the growth in the assay on HCT-15 colon was 41.3%; in the assay on HT29 colon, 27.8%; with SNB-75 CNS, 64.2%; in the assay with SNB-19 CNS, 45.7%; with U251 CNS, 42.5%; with PC-3 prostate, 65.3%. Moreover, the results for the growth in the assay with SK-MEL-5 melanoma, in the assay on UACC-62 melanoma and in the assay with LOX IMVI melanoma were 53.6%, 46.7% and 60%, respectively.

For `O=C(NNc1nc2cc(F)c(F)cc2n2cccc12)c1cccnn1`, the growth was 29.1% with HCT-15 colon; 29.5% in the assay with HT29 colon; 33.7% in the assay with SNB-75 CNS; 22.6% with SNB-19 CNS; 14.8% with U251 CNS; 33.7% with PC-3 prostate. Besides, the growth in the assay on SK-MEL-5 melanoma was -36.8% (active); with UACC-62 melanoma it was 10.5%; in the assay on LOX IMVI melanoma it was 3.83% (active).

Regarding `CCNCCCn1c2c(c3cc(OC)c(OC)cc3c1=O)C(=O)c1cc(OC)cnc1-2`, the growth was 22% in the assay with HCT-15 colon; -60.9% (active) in the assay on HT29 colon; 17.1% in the assay on SNB-75 CNS; 25.3% with SNB-19 CNS; -16.1% (active) in the assay with U251 CNS; 46.5% in the assay on PC-3 prostate. In addition, the growth in the assay on SK-MEL-5 melanoma was -18.2% (active); in the assay with UACC-62 melanoma, 5.63% (active); with LOX IMVI melanoma, -8.19% (active); in the assay on SK-MEL-28 melanoma it was 64.7%.

On to `COc1ccc(OC)c(NC2=C(Cl)C(=O)C(C)=C(C)C2=O)c1`, for which the growth was 94.7% in the assay on HCT-15 colon; 105% in the assay on HT29 colon; 71.7% with SNB-75 CNS; 95.3% with SNB-19 CNS; 94.1% in the assay with U251 CNS; 77.6% in the assay on PC-3 prostate. In addition, the growth is 89.6% in the assay on SK-MEL-5 melanoma, 93.8% with UACC-62 melanoma, 89.1% with LOX IMVI melanoma and 108% with SK-MEL-28 melanoma.

Consider `COc1ccc2c(ccn2C(=O)N2c3ccccc3Sc3ccccc32)c1`, for which the growth in the assay with HCT-15 colon was 32.7%; with HT29 colon, -12.6% (active); in the assay with SNB-75 CNS, -3.95% (active); with SNB-19 CNS, 30.8%; with U251 CNS it was 27%; in the assay on PC-3 prostate, 35.2%. In addition, the growth with SK-MEL-5 melanoma is 24.5%; in the assay on UACC-62 melanoma, 33.3%; with LOX IMVI melanoma it was 46.5%.

For `COC[C@]12CC[C@@H](C)[C@H](C)[C@H]1C1=CC[C@@H]3[C@@]4(C)CCCNC(C)(C)[C@@H]4CC[C@@]3(C)[C@]1(C)CC2`, the growth is 8.12% (active) with HCT-15 colon; 0.874% (active) with HT29 colon; 105% in the assay on SNB-75 CNS; 47.8% with SNB-19 CNS; -34.8% (active) with U251 CNS; 18.4% with PC-3 prostate. For the same compound, the growth in the assay with SK-MEL-5 melanoma is 35.6%; in the assay on UACC-62 melanoma, 17.2%; with LOX IMVI melanoma, -87.8% (active); with SK-MEL-28 melanoma, -59.6% (active).

For the compound `O=C1Nc2cc(OC(F)(F)F)ccc2Oc2ccc(-c3ccnc(N4CCNCC4)c3)cc21`, the growth in the assay with HCT-15 colon was -51.4% (active); in the assay on HT29 colon, -72.7% (active); in the assay on SNB-75 CNS it was -5.02% (active); with SNB-19 CNS it was 27.2%; in the assay on U251 CNS, -78.6% (active); in the assay with PC-3 prostate, 13.8%. The growth in the assay on SK-MEL-5 melanoma is -85.3% (active); with UACC-62 melanoma it was -70.7% (active); with LOX IMVI melanoma, -85.8% (active).

Turning to `O=C(NCCNc1cc(-c2cn(-c3ccccc3)nc2-c2cccc(O)c2)ccn1)Nc1ccc(Cl)c(C(F)(F)F)c1`, the growth with HCT-15 colon was 2.46% (active); with HT29 colon, 34.8%; in the assay with SNB-75 CNS it was 42.8%; in the assay on SNB-19 CNS, 46.8%; with U251 CNS it was 42.8%; in the assay on PC-3 prostate, 42.2%. The growth in the assay with SK-MEL-5 melanoma was 65.9%; in the assay with UACC-62 melanoma, 77%; with LOX IMVI melanoma it was 0.724% (active); in the assay on SK-MEL-28 melanoma it was 42.1%.

In the case of `CC1(C)CC[C@]2(C(=O)O)CC[C@]3(C)C(=CCC4[C@@]5(C)C[C@@H](O)[C@@H]6OC(c7ccccc7O)OC[C@@]6(C)C5CC[C@]43C)C2C1` (some centres not stated), the growth is 29.8% in the assay on HCT-15 colon; 44.1% in the assay with HT29 colon; 72.6% in the assay on SNB-75 CNS; 59.2% in the assay with SNB-19 CNS; 28.6% with U251 CNS; 62.9% in the assay with PC-3 prostate. Also, the growth in the assay with SK-MEL-5 melanoma is 63.4%; in the assay on UACC-62 melanoma it was 82.4%; in the assay on LOX IMVI melanoma, 27%; in the assay with SK-MEL-28 melanoma, 84.7%.

Regarding `C#C[C@]1(O)CC[C@H]2[C@@H]3CC=C4c5sc(Nc6nc(C)cc(OC)n6)nc5CC[C@]4(C)[C@H]3CC[C@@]21C`, the growth was 35.3% in the assay on HCT-15 colon; 60.8% with HT29 colon; -10.8% (active) in the assay on SNB-75 CNS; 55% in the assay on SNB-19 CNS; 34.2% in the assay with U251 CNS; 27.5% with PC-3 prostate. The growth with SK-MEL-5 melanoma is 17.9%; with UACC-62 melanoma, 0.98% (active).

Take `COc1ccc(/C=N\NC(=O)c2ccc3nc(-c4ccc(Br)cc4)[nH]c3c2)cc1`: the growth is 48.1% with HCT-15 colon; 17.5% with HT29 colon; 46.1% with SNB-75 CNS; 19.2% in the assay on SNB-19 CNS; -51.5% (active) in the assay with U251 CNS; 20.8% with PC-3 prostate. Also, the growth in the assay on SK-MEL-5 melanoma is 24.2%; with UACC-62 melanoma, 34.6%; with LOX IMVI melanoma, -26% (active).

In the case of `C#CCOc1ccc(/C=N/Nc2nc(-c3cc4cc(Br)cc(Br)c4oc3=O)cs2)cc1`, the growth with HCT-15 colon was 95.2%; in the assay on HT29 colon, 104%; with SNB-75 CNS, 90.3%; in the assay on SNB-19 CNS, 104%; in the assay on U251 CNS it was 96.2%; in the assay on PC-3 prostate, 88.1%. Moreover, the growth was 98.5% in the assay with SK-MEL-5 melanoma, 88.1% in the assay on UACC-62 melanoma, 102% with LOX IMVI melanoma and 106% in the assay on SK-MEL-28 melanoma.

In the case of `COc1ccc(NC2=C(Cl)C(=O)C(C)=C(C)C2=O)cc1`, the growth is 94.8% with HCT-15 colon; 106% with HT29 colon; 71.7% in the assay on SNB-75 CNS; 95.2% in the assay on SNB-19 CNS; 88.6% in the assay with U251 CNS; 74.7% with PC-3 prostate. In addition, the growth is 97.7% in the assay on SK-MEL-5 melanoma, 91% with UACC-62 melanoma and 65.8% in the assay with LOX IMVI melanoma.

Regarding `Cn1ccnc1C(=O)/C=C/c1ccc(C(=O)Nc2ccc(NC(=O)CCNC(=O)c3csc(Br)n3)cc2)cc1`, the growth in the assay on HCT-15 colon was 28.6%; in the assay with HT29 colon, 13.2%; in the assay on SNB-75 CNS, 71.2%; with SNB-19 CNS it was 60.6%; in the assay on U251 CNS it was 23.9%; with PC-3 prostate, 48%. The growth in the assay with SK-MEL-5 melanoma is 98.8%; with UACC-62 melanoma, 68.3%; with LOX IMVI melanoma, 11.5%; with SK-MEL-28 melanoma, 89.3%.
